40 compounds from PubChem BioAssay (Tox21) can be followed below.

Where “and” joins values, the source holds several entries; their conditions need not be identical. Equal values may be shown once. Records with an inconclusive call do not appear. Unmarked numbers belong to inactive results. Calls of active or inactive are those of the source. The call rests on the fitted dose curve; in most records, active means well fitted cell-killing curve with a large enough effect in the repeat runs; inconclusive means weak or mixed curves, or effect the other way; inactive means no such curve, though single readings can be large or run the other way.
On the % scale 0 is the no-effect control and ±100 the full control effect; potency means the concentration at half of the fitted maximal effect.

The assay in a line: Caspase-3/7 induction in CHO-K1 cells by small molecules, qHTS cell viability counter screen (AID 1346979). Further: nearly all actives have a fitted effect of over 35% in size. The following applies: CellTiter-Fluor fluorescence, 17 h; series mostly up to 92.4 µM; activity change, negative = cytotoxicity: at the top concentration. The text has this:
National Center for Advancing Translational Sciences [NCATS]
NIH Chemical Genomics Center [NCGC]
U.S. Environmental Protection Agency [EPA]
National Institutes of Environmental Health Sciences [NIEHS]
National Toxicology Program [NTP]
U.S. Food and Drug Administration [FDA]
Apoptosis is a process of programmed cell death and plays a central role in the development of multicellular organisms. It is a highly regulated process and induces cell death by activating caspases, which are the members of cysteine aspartic acid-specific protease (caspase) family. Caspases involved in apoptosis are classified by their mechanism of action as initiator caspases (caspase-2, -8, -9 and -10) and executioner caspases (caspase-3, -6, and -7). Inhibition of apoptosis results in number of cancers, autoimmune diseases, inflammatory diseases and viral infection. To identify small molecule compounds that induce apoptosis, a homogeneous, luminescent Caspase-Glo 3/7 assay was used. Wild type CHO-K1 cells were used to screen Tox21 libraries for identifying caspase-3/7 activity inducers. Also cytotoxicity of the compounds was tested in parallel by measuring the cell viability using CellTiter-Fluor assay system in the same wells.
Tox21 Assay Protocol Summary:
CHO-K1 cells were dispensed at 1,500 per well in 5uL of culture medium into white solid bottom 1536-well plates (Corning Life Sciences, Corning, NY) using a Multidrop Combi (Thermo Scientific, Waltham, MA) dispenser. The assay plates were incubated at 37 C and 5% CO2 for 5hr, and then 23nL of compounds dissolved in DMSO and positive control were transferred using a Pintool station (Wako, San Diego, CA). The assay plates were incubated at 37C and 5% CO2 for 17hr. For cytotoxicity read, after 16hr incubation at 37C, 1uL CellTiter-Fluor reagent (Promega Corporation, Madison, WI) was added to each well of the assay plates using Flying Reagent Dispenser (FRD, Aurora Discovery, San Diego, CA). After 1hr incubation at 37C and 5% CO2, the fluorescence signal was quantified using a ViewLux plate reader (PerkinElmer, Shelton, CT).
On the technique in general: qHTS replaces the single test concentration by a dilution series.
For `C[n+]1cc2c3c(ccc2c2ccc4cc5c(cc4c21)OCO5)OCO3`, the Potency is 1.03 µM (active). With `CCC(N)(CO)CO`, the “activity change, negative = cytotoxicity” value was 8.15%. `NC(=O)C1(N2CCCCC2)CCN(CCCN2c3ccccc3CCc3ccc(Cl)cc32)CC1`: the Potency is 26.6 µM (active). Take `Cc1cc(O)c(C(C)(C)C)cc1C(C)(C)C`: the Potency was 61.1 µM (active). The same measure, in the same setting: the same measure for `N=C1C=CC(=C(c2ccc(N)cc2)c2ccc(N)cc2)C=C1`: 12.2 µM (active). Take `NNC(=O)c1cccc(C(=O)NN)c1`: the “activity change, negative = cytotoxicity” value was -0.354%. Consider `O=c1cccccc1O`, for which the Potency is 7.84 µM (active). The same measure, in the same setting: the same measure for `CC[C@H](c1ccc(O)cc1)[C@@H](CC)c1ccc(O)cc1`: 68.6 µM (active). Consider `CCCCCOC(=O)CCCC`, for which the “activity change, negative = cytotoxicity” value is 6.72%. Regarding `O=C1C=CC(=O)N1c1ccc(Cc2ccc(N3C(=O)C=CC3=O)cc2)cc1`, the Potency is 6.11 µM (active). Still for that read-out and setting: the same measure for `CCOC(=O)O[C@H](C)OC(=O)c1ccc2c(c1)cc(C(=O)NC1CCN(C(C)C)CC1)n2Cc1cc(-c2ccc(Cl)s2)on1`: 14.3 µM (active). Same read-out and setting: the same measure for `CCCCCCCCCCn1cc[n+](CCCCCCCCCC)c1C`: 6.87 µM (active); for `CC/C(=C(\c1ccc(O)cc1)c1ccc(OCCN(C)C)cc1)c1ccccc1`: 34.4 µM (active).

Consider `O=c1c(-c2ccccc2)c1-c1ccccc1`, for which the Potency was 16.8 µM (active).

`CCN(C(=O)N(CC)c1ccccc1)c1ccccc1`: the “activity change, negative = cytotoxicity” value was -3.21%. Consider `O=C1c2ccccc2Cc2ccccc21`, for which the Potency was 30.9 µM (active). Same read-out and setting: the same measure for `CCCCCCCCCCCCCCCCCC[N+](C)(C)C`: 27.4 µM (active). Turning to `Cc1cc(N)c(S(=O)(=O)O)cc1Cl`, the “activity change, negative = cytotoxicity” value is 4.93%. Regarding `COc1ccc(C(=O)/C(Br)=C\C(=O)O)cc1`, the Potency was 54.5 µM (active).

Regarding `CCC(C)Nc1ccc(NC(C)CC)cc1` (stereo not given), the Potency is 17.6 µM (active).

In the case of `CCCCCCCC[P+](CCCCCCCC)(CCCCCCCC)CCCCCCCC`, the Potency was 5.42 µM (active). The same measure, in the same setting: the same measure for `C/C=C1/C(=O)C[C@H]2[C@@H]3CCC4=CC(=O)CC[C@]4(C)[C@H]3CC[C@]12C`: 60.9 µM (active); for `OCCN1CCN(CC/C=C2/c3ccccc3Sc3ccc(C(F)(F)F)cc32)CC1`: 29.8 µM (active). Same read-out and setting: next, `CN1CCC(Nc2ncc3ncnc(Nc4ccc(F)c(Cl)c4)c3n2)CC1`: 29.8 µM (active). Same read-out and setting: the same measure for `CCCCc1oc2ccc(NS(C)(=O)=O)cc2c1C(=O)c1ccc(OCCCN(CCCC)CCCC)cc1`: 16.8 µM (active). Turning to `NC(=O)NS(=O)(=O)c1ccc(N)cc1`, the “activity change, negative = cytotoxicity” value is 6.67% [at 42.5 µM]. Regarding `CCc1cc(Cc2cc(CC)c(N)c(CC)c2)cc(CC)c1N`, the Potency is 27.3 µM (active). `CCCN(CCC)c1c([N+](=O)[O-])cc(C(F)(F)F)c(N)c1[N+](=O)[O-]`: the Potency was 43.1 µM (active). For `CCOC(=O)O[C@]1(C(=O)OCCl)CC[C@H]2[C@@H]3CCC4=CC(=O)C=C[C@]4(C)[C@H]3[C@@H](O)C[C@@]21C`, the “activity change, negative = cytotoxicity” value is -0.387% [at 42.5 µM]. For `On1ccccc1=S`, the Potency is 0.428 µM (active). The same measure, in the same setting: the same measure for `CC(C)(C)CC(C)(C)c1ccc(OCCOCC[N+](C)(C)Cc2ccccc2)cc1`: 61.1 µM (active); for `O=c1[nH]sc2cc(Cl)ccc12`: 26.6 µM (active). Take `CCCCCCCCCCCCCCCCCC[N+](C)(C)Cc1ccccc1`: the Potency is 4.9 µM (active). Still for that read-out and setting: next, `CCCC1O[C@@H]2C[C@H]3[C@@H]4CCC5=CC(=O)C=C[C@]5(C)[C@H]4[C@@H](O)C[C@]3(C)[C@]2(C(=O)CO)O1` (stereo not given in full): 61.2 µM (active) and 61.1 µM (active).

`Nc1ccc(N)c2ccccc12`: the Potency is 30.6 µM (active). Take `CCC(C)(C)C1CCCCC1OC(C)=O` (stereo not given): the “activity change, negative = cytotoxicity” value was 5.06%. Turning to `[O-][n+]1ccccc1SSc1cccc[n+]1[O-]`, the Potency is 0.073 µM (active).

In the case of `C/C=C(\C)C(=O)OCc1ccccc1`, the “activity change, negative = cytotoxicity” value was 3.31%. Regarding `CN1CCN(CCC(=O)N2c3ccccc3Sc3ccc(C(F)(F)F)cc32)CC1`, the Potency is 23.7 µM (active). The same measure, in the same setting: the same measure for `CCCCCOc1ccccc1/C(=C\SC)n1ccnc1`: 16.8 µM (active).
